Assay results published in PubChem BioAssay (EPA / NIEHS).
Calls of active or inactive are those of the source. How the source made its calls: active means hit-call score of the fitted dose curve at least 0.9, where 1 is the maximum; inactive means score below 0.9.

Assays:
Conditions in all cases: primary human HUVEC with PBMC; actives raise or lower the signal
[1] = read-out: Interleukin-1 alpha (IL1a), IL1A (gene 3552); assay: BSK_LPS_IL1a: BioMAP Diversity Plus: LPS Assay for Interleukin-1 alpha (IL1a) Biomarker Activity (AID 2283080)
How it was run: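 ELISA read-out of IL-1 alpha from a human primary vascular co-culture (endothelium plus PBMC) under LPS, sampled 24 hours post-dosing. Activity was fitted in both directions relative to DMSO controls.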

[2] = read-out: Monocyte Chemoattractant Protein-1 (MCP1), CCL2 (gene 6347); assay: BSK_LPS_MCP1: BioMAP Diversity Plus: LPS Assay for Monocyte Chemoattractant Protein-1 (MCP1) Biomarker Activity (AID 2283081);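 on AC50: secreted MCP-1 protein quantified by ELISA in culture supernatant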
How it was run: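 Human endothelial–PBMC co-cultures were dosed with chemical, then LPS-driven MCP-1 levels were quantified by ELISA at 24 h. Activity in either direction was fitted versus DMSO negative control.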

[3] = BSK_LPS_PGE2: BioMAP Diversity Plus: LPS Assay for Prostaglandin E2 (PGE2) Biomarker Activity (AID 2283082);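 on AC50: secreted prostaglandin E2 measured by ELISA in LPS-stimulated co-culture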
How it was run: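 LPS-activated HUVEC/PBMC co-culture; cmpd dosed, 24 h; PGE2 by ELISA; bidirectional fit vs DMSO; SRB (0.1%, TCA-fixed, 560 nm) in parallel plates for overt cytotox.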

[4] = read-out: Macrophage colony-stimulating factor (MCSF), CSF1 (gene 1435); assay: BSK_LPS_MCSF: BioMAP Diversity Plus: LPS Assay for Macrophage colony-stimulating factor (MCSF) Biomarker Activity (AID 2283083)
How it was run: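 ELISA readout of M-CSF after 24 h compound exposure in a human endothelial/PBMC co-culture. Activity, in either direction, is fitted relative to DMSO vehicle.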

[5] = read-out: Tissue Factor, F3 (gene 2152); assay: BSK_LPS_TissueFactor: BioMAP Diversity Plus: LPS Assay for Tissue Factor Biomarker Activity (AID 2283084)
How it was run: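 ELISA signal for cell-surface Tissue Factor (CD142) was read 24 h after compound dosing of an LPS-stimulated human endothelial–PBMC primary co-culture. Gain or loss of signal was scored relative to DMSO.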

[6] = read-out: Tumor necrosis factor (Homo sapiens) (UniProt P01375); assay: BSK_LPS_TNFa: BioMAP Diversity Plus: LPS Assay for Tumour Necrosis Factor alpha (TNFa) Biomarker Activity (AID 2283085);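 on AC50: TNFa protein level quantified by ELISA in the co-culture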
How it was run: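 Read-out is ELISA of TNFa in primary human endothelial cell–PBMC co-cultures at 24 h after compound. Activity in either direction was fitted against DMSO.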

CD38, CD38 (gene 952) = assay: BSK_SAg_CD38: BioMAP Diversity Plus: SAg Assay for CD38 Biomarker Activity (AID 2283087)
How it was run: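 Human HUVEC plus PBMC co-culture stimulated with superantigen; CD38 measured by ELISA 24 h after chemical dosing. Fluorescence read-out, bidirectional fit against DMSO; cytotoxicity tracked in parallel by SRB and Alamar Blue.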

CD40, CD40 (gene 958) = assay: BSK_SAg_CD40: BioMAP Diversity Plus: SAg Assay for CD40 Biomarker Activity (AID 2283088)
How it was run: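 Compounds were dosed onto a human primary endothelial–PBMC co-culture, and after 24 h CD40 was quantified by ELISA using a fluorescence signal. Activity in either direction was fitted relative to DMSO.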

CD69, CD69 (gene 969) = assay: BSK_SAg_CD69: BioMAP Diversity Plus: SAg Assay for CD69 Biomarker Activity (AID 2283089);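 on AC50: cell surface CD69 protein quantified by ELISA with fluorescence detection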
How it was run: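 Endothelial/PBMC co-culture; chemical added; 24 h incubation; CD69 ELISA with fluorescence detection; bidirectional fit vs DMSO.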

[7] = read-out: Vascular cell adhesion molecule 1 (VCAM1), VCAM1 (gene 7412); assay: BSK_LPS_VCAM1: BioMAP Diversity Plus: LPS Assay for Vascular cell adhesion molecule 1 (VCAM1) Biomarker Activity (AID 2283086)
How it was run: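 HUVEC + PBMC co-culture, LPS system; compound 24 h; VCAM-1 by ELISA; bidirectional fit vs DMSO control; parallel SRB (0.1%, TCA-fixed, 560 nm) for cytotoxicity.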

Measured: AC50

Tumor necrosis factor (Homo sapiens), sequence (P01375 whole entry, looked up): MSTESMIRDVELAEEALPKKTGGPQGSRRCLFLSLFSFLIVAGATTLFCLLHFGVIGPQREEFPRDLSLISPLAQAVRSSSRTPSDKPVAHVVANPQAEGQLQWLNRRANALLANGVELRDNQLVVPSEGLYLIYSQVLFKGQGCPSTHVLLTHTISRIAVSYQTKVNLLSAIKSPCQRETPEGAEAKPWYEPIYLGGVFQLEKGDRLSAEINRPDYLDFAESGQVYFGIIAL

CCCN(CCC)N=O
not listed: [7]
inactive: all other assays above

N#Cc1ccc(N(CC(N)=O)CC(F)(F)F)cc1C(F)(F)F
inactive: all assays above

c1cc2ccc3cccc4ccc(c1)c2c34
active: CD38, CD38 (gene 952) 11.5 µM | CD69, CD69 (gene 969) 4.13 µM
inactive: [2] | [3] | [4] | [5] | [6]

O=C(O)C(F)(F)C(F)(F)C(F)(F)C(F)(F)C(F)(F)F
not listed: [1] | [7]
inactive: all other assays above

O=C(NC(=O)c1c(F)cccc1F)Nc1cc(Cl)c(OC(F)(F)C(F)F)c(Cl)c1
active: [6] 0.401 µM
not listed: [1] | [7]
inactive: all other assays above

Oc1ccc(Cl)cc1Cl
not listed: [1] | [7]
inactive: all other assays above

Cc1cc(-c2ccc(N)c(C)c2)ccc1N
active: [3] 7.16 µM
not listed: [1] | [7]
inactive: all other assays above

Nn1cnnc1
not listed: [1] | [7]
inactive: all other assays above

CCCCCCOC(=O)c1ccccc1C(=O)OCCCCCC
active: [2] 34.9 µM | [4] 20 µM | [7] 20 µM | CD38, CD38 (gene 952) 32.1 µM | CD40, CD40 (gene 958) 32.9 µM
inactive: [3] | [5] | [6] | CD69, CD69 (gene 969)

CC(C)(c1ccccc1)c1ccc(O)cc1
active: [2] 35.2 µM | [3] 12.4 µM | [4] 33.6 µM | [5] 32.2 µM | [6] 31.5 µM | [7] 33.4 µM | CD38, CD38 (gene 952) 31.2 µM | CD40, CD40 (gene 958) 31.1 µM | CD69, CD69 (gene 969) 37.9 µM

C=CC(=O)NCNC(=O)C=C
not listed: [1] | [7]
inactive: all other assays above

c1ccc(-c2ccccc2)cc1
not listed: [1] | [7]
inactive: all other assays above

CCOC(=O)C(O)(c1ccc(Cl)cc1)c1ccc(Cl)cc1
active: [2] 39.1 µM | [4] 28.2 µM | [5] 34 µM | [6] 39.3 µM | [7] 34 µM | CD38, CD38 (gene 952) 29.4 µM | CD40, CD40 (gene 958) 30.4 µM | CD69, CD69 (gene 969) 36 µM
inactive: [3]

Nc1ccc(-c2ccc(N)cc2)cc1
active: [3] 8.27 µM
not listed: [1] | [7]
inactive: all other assays above

Cc1ccc(O)c(C)c1
active: [3] 3.27 µM
not listed: [1] | [7]
inactive: all other assays above

CCC(C)(CC)c1cc(NC(=O)c2c(OC)cccc2OC)on1
not listed: [1] | [7]
inactive: all other assays above

CC#Cc1cc(C)nc(Nc2ccccc2)n1
active: [3] 8.96 µM
not listed: [1] | [7]
inactive: all other assays above

C1CC2OC2CC1C1CO1 (stereo unspecified)
not listed: [1] | [7]
inactive: all other assays above

COS(=O)(=O)OC
active: [6] 0.318 µM
not listed: [1]
inactive: all other assays above

CC(c1ccc(O)cc1)(c1ccc(O)cc1)c1ccc(O)cc1
inactive: [5]
active: [2] 20 µM | [3] 34.6 µM | [4] 26.4 µM | [6] 32.6 µM | CD38, CD38 (gene 952) 24.5 µM | CD40, CD40 (gene 958) 20.5 µM | CD69, CD69 (gene 969) 20 µM

ClC(Cl)=C(c1ccc(Cl)cc1)c1ccc(Cl)cc1
active: [2] 35.4 µM | [3] 8.02 µM | [5] 32.3 µM | [6] 31.8 µM | CD38, CD38 (gene 952) 33.3 µM | CD40, CD40 (gene 958) 32.5 µM | CD69, CD69 (gene 969) 30.6 µM

CCOCCOC(C)=O
not listed: [1]
inactive: all other assays above

C=CC(N)=O
not listed: [1]
inactive: all other assays above

CCSC(=O)N(CC)C1CCCCC1
not listed: [1] | [7]
inactive: all other assays above

CCOP(=S)(OCC)SCSC(C)(C)C
active: [6] 35.2 µM
not listed: [1] | [7]
inactive: all other assays above

Clc1ccc(Cl)cc1
not listed: [1] | [7]
inactive: all other assays above

CN(C)c1nc(=O)n(C2CCCCC2)c(=O)n1C
not listed: [1] | [7]
inactive: all other assays above

O=C(NC(=O)c1cc(F)c(F)cc1Cl)Nc1cc(F)ccc1N1CCC(C(=O)O)CC1
active: [6] 10 µM
not listed: [1] | [7]
inactive: all other assays above

Oc1ccc(C(c2ccc(O)cc2)(C(F)(F)F)C(F)(F)F)cc1
active: [2] 27.5 µM | [3] 19.6 µM | [4] 20.1 µM | [5] 37.9 µM | [6] 21.5 µM | CD38, CD38 (gene 952) 20.6 µM | CD40, CD40 (gene 958) 18.3 µM | CD69, CD69 (gene 969) 26.6 µM

Cc1ccccc1[N+](=O)[O-]
not listed: [1] | [7]
inactive: all other assays above

CCC(C)c1cc([N+](=O)[O-])cc([N+](=O)[O-])c1O (stereo unspecified)
active: [2] 15 µM | [3] 6.51 µM | [4] 20 µM | CD38, CD38 (gene 952) 18.7 µM | CD40, CD40 (gene 958) 14.3 µM | CD69, CD69 (gene 969) 12.4 µM
inactive: [5] | [6]

O=S(=O)(O)C(F)(F)C(F)(F)C(F)(F)C(F)(F)F
not listed: [1]
inactive: all other assays above

C[C@]12CCC(=O)C=C1CC[C@@H]1[C@@H]2CC[C@@]2(C)[C@H]1CC[C@]2(C)O
not listed: [1]
inactive: all other assays above

Cc1cccc(C)c1N
not listed: [1]
inactive: all other assays above

Sc1ccccc1
not listed: [1]
inactive: all other assays above
